# Assay outcomes (PubChem BioAssay)
# CF NFkB inh: inhibitors of cystic fibrosis induced NF-kB; KKLEB NF-kB-GFP reporter, PAF-induced, GFP fluorescence overnight; inhibition, % at 5 µM; 360,000 compounds, 0.86% hits; AID 588850;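 active = at least 50% inhibition at 5 µM, scaled per plate between neutral and stimulator controls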;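 note: PAF is a Pseudomonas aeruginosa culture filtrate used as stimulus; plate controls were PAF-stimulated DMSO wells for no effect and unstimulated DMSO wells for full effect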
# KKLEB tox: reduces viability of KKLEB cystic fibrosis airway cells. activity change (cytotoxicity), % at 5 µM. KKLEB CF airway cells viability, ATPlite luminescence, overnight; hits give low values; cells stimulated with P. aeruginosa culture filtrate. 360,000 compounds, 0.36% hits;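 active = corrected activity change at or below -50% at 5 µM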
# Peg3 promoter: inhibitors of Peg3 promoter. HeLa PEG-Prom luciferase reporter, luminescence, overnight. inhibition, % at 20 µM. 360,000 compounds, 1.7% hits;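 active = inhibition of at least 50% at 20 µM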
# MITF TRPM1 inh: MITF TRPM1 promoter inhibition in SK-MEL-5 cells; SK-MEL-5 TRPM1 promoter luciferase, 24 h; inhibition, % at 12.5 µM; 330,000 compounds, 0.83% hits; AID 488899;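 active = mean inhibition across replicates of 60% or more, whatever share of single replicates reaches that level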
# ABHD5-PLIN5 inh: ABHD5-PLIN5 protein interaction inhibition. Q00G26+Q8WTS1. inhibition, % at 4 µM. 360,000 compounds, 0.78% hits. Split G. princeps luciferase complementation, luminescence, 4 h;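 active = inhibition above the mean inhibition across every tested compound plus 3 SD, cut at about 22% in these data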;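 note: 0% = DMSO only wells and the 100% control is not disclosed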
# Target sequence (Q00G26 whole entry, looked up): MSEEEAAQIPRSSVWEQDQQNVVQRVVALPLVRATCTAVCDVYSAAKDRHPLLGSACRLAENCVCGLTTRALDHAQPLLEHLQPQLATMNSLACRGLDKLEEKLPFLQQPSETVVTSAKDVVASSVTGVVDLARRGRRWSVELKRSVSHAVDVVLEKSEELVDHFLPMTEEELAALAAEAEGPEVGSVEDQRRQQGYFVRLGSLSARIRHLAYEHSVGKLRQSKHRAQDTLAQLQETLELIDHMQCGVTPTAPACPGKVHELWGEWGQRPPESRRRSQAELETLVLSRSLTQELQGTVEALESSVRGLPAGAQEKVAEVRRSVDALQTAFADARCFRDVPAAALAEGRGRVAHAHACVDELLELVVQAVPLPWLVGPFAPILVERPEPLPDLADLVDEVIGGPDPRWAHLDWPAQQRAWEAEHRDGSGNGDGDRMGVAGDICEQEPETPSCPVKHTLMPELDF
# Target sequence (Q8WTS1 whole entry, looked up): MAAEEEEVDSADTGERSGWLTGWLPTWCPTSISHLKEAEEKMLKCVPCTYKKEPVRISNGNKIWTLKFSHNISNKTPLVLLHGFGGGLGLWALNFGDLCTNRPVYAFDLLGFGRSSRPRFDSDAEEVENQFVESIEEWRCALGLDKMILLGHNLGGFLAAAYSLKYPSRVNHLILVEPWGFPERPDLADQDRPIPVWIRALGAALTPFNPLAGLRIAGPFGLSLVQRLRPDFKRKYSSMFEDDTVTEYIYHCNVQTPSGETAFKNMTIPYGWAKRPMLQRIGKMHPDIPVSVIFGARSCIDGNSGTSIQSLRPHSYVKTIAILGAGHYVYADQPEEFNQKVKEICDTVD
# HIF-2a inh: blocks HIF-2a reporter activity; 786-0 RCC cells HIF-2a reporter, luciferase luminescence, overnight; inhibition, % at 18.8 µM; 360,000 compounds, 0.72% hits; AID 624352;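 active = inhibition of the luminescence signal of 40% or more relative to plate controls, in a single-dose primary screen at 18.75 µM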
# The depositor's hits bear a star; nt = no result given. Rows were chosen to be rich in hits. Some 3% of all compounds tested hit in one or more screens of this group.
SMILES,CF NFkB inh,KKLEB tox,Peg3 promoter,MITF TRPM1 inh,ABHD5-PLIN5 inh,HIF-2a inh
CCN(C[C@H]1N[C@@](CC)(C(=O)OC)[C@H]2C(=O)N(C)C(=O)[C@@H]12)C(=O)C1CCCCC1,11.1,4.3,2.3,-5.5,3.2,4.7
Cc1nc(NC(=O)c2ccco2)sc1-c1csc(Nc2ccc(Cl)cc2)n1,37.7,-3.2,35.2,30.6,-8.6,6.2
Cc1ccccc1NC(=S)N1CCN(c2ccccc2)CC1,2.7,-11.8,7.9,9.4,3.3,7.5
O=C(O)/C=C/c1cn(Cc2ccccc2Cl)nc1-c1ccccc1,4.3,6.6,7.1,10.7,8.7,0.2
CC(=O)N1N=C(C)CC1c1ccc(O)cc1 (stereo unspecified),18.7,2.6,5.6,4.2,-11.1,11.8
NC(N)=N/N=C/c1ccc(OCc2ccc(Cl)cc2)cc1,35.4,-31.0,110.1*,-34.6,2.2,-124.3
O=C(C[C@@H]1C/C=C/CC[C@H](Cc2ccc(F)cc2)C(=O)OC[C@@H](Cc2ccccc2)NC1=O)N[C@H](CO)Cc1ccccc1,62.3*,-91.0*,81.6*,90.8*,-2.8,9.2
COc1cccc(/C=C2\SC(=S)N(CCCC(=O)N(CCO)c3ccccc3)C2=O)c1,13.0,0.9,79.1*,11.3,8.1,85.6*
CCN(CC)c1ccc(NC2=C(Cl)C(=O)c3ccccc3C2=O)cc1,95.9*,-93.0*,102.9*,91.9*,-1.2,96.4*
COc1cc(/C=C2\CCC/C(=C\c3ccc(O)c(OC)c3)C2=O)ccc1O,-10.8,-15.7,105.0*,13.3,9.7,81.0*
COCC(=O)Nc1ncc(S(=O)(=O)c2ccc([N+](=O)[O-])cc2)s1,7.7,8.6,10.3,8.5,4.2,3.4
CCOC(=O)c1cc(C)n(-c2ccc(Cl)cc2)c1C,12.8,-7.5,-37.8,5.8,6.0,-48.1
CC(C)Oc1ccc(C(=O)Nc2c3c(nn2C(C)(C)C)CS(=O)(=O)C3)cc1,5.0,-1.8,-0.4,-1.3,4.8,6.2
CN1C(=O)/C(=C/c2cc(N=Nc3ccccc3)ccc2O)SC1=S,74.3*,-52.4*,16.4,15.8,-8.0,-55.6
CC(C)(C)c1cc(CCC(=O)Nc2ccncc2)cc(C(C)(C)C)c1O,4.1,-3.8,24.4,-9.4,0.3,17.9
O=C(NC(=S)Nc1cccc(NC(=S)NC(=O)c2ccccc2)c1)c1ccccc1,11.8,1.5,-165.8,-0.6,-22.2,-128.2
COC(=O)COc1ccc(S(=O)(=O)N2CCN(c3ccc(OC)cc3)CC2)cc1,21.8,-8.4,4.2,-14.4,-5.1,7.6
NC(Cc1ccccc1)c1csc(Nc2nncc3ccccc23)n1 (stereo unspecified),23.1,-8.3,95.8*,nt,-2.5,-24.6
Cc1c(C(=O)Nc2ccc(F)cc2)oc2ccc(S(=O)(=O)N3CCCC3)cc12,12.8,-17.2,15.5,10.1,0.8,8.7
Cc1c(C(=O)Nc2ccc(S(=O)(=O)N(C)C3CCN(C)CC3)cc2)oc2ccccc12,5.3,1.2,89.3*,-7.8,4.7,-23.8
O=C1NC(=Nc2ccc(Cl)cc2)/C(=C/c2ccco2)S1,16.7,-18.3,62.9*,0.1,0.1,-15.6
COCC(COS(N)(=O)=O)Cc1ccccc1 (stereo unspecified),8.9,1.9,-5.1,1.4,-3.9,5.7
COc1cc(C2c3cc4c(cc3OC(NNC(N)=O)C2C)OCO4)cc(OC)c1OC (stereo unspecified),50.6*,-28.6,-18.6,48.6,8.0,26.1
CCOC(=O)c1ccc(Nc2cc(C)nc(N3CCOCC3)n2)cc1,18.1,-5.9,54.8*,-11.4,-5.1,10.7
c1ccc(CN2CCC(CNc3ncnc4ccccc34)C2)cc1 (stereo unspecified),15.5,-7.0,-10.7,7.7,0.1,19.2
SMILES,CF NFkB inh,KKLEB tox,Peg3 promoter,MITF TRPM1 inh,ABHD5-PLIN5 inh,HIF-2a inh
COC(=O)c1ccc(-n2c(C)cc(C(=O)CCl)c2C)cc1,10.5,-36.6,81.5*,87.3*,6.5,32.7
O=C1Nc2c(Br)cc(Br)c3cccc1c23,-22.4,-2.6,73.6*,-8.4,-4.8,2.0
CC1CCC(C(C)C)C(OC(=O)C[n+]2cc(-c3ccc(Cl)cc3)n3c2CCCCC3)C1 (stereo unspecified),26.3,-16.1,45.3,86.6*,8.2,-10.8
O=C1OCC2=C1C(c1ccc(F)cc1)c1cc3c(cc1N2)OCO3 (stereo unspecified),59.0*,-18.3,0.5,47.6,-1.6,12.1
CC(=O)C1=C(C)NC(SCC(=O)c2cc(Cl)ccc2Cl)=C(C#N)C1c1ccco1 (stereo unspecified),7.7,-14.7,27.3,13.2,22.2*,-2.8
COc1ccc(-c2[nH]c(-c3ccc(C)cc3)nc2SCC(=O)Nc2nccs2)cc1,-14.1,0.9,32.3,16.9,-15.1,2.9
O=C(CCCl)Nc1nc2c(s1)CCc1ccccc1-2,-8.2,-38.2,54.5*,29.1,7.1,-34.0
CCc1ccc2c(c1)C(=O)C(=O)N2CCS(=O)(=O)c1ccccc1,29.2,-6.9,-1.4,4.2,-16.1,-11.9
C/C(=N/NC(=O)C(O)(c1ccccc1)c1ccccc1)c1ccc([N+](=O)[O-])o1,-9.8,12.2,1.9,64.7*,-0.6,0.4
CCOc1ccc(Br)cc1C(=O)Nc1ccc(C(=O)NCC(C)C)cc1,-3.6,-9.5,95.1*,-3.9,9.1,8.8
CN(C(=O)c1ccccc1-c1ccccc1C(=O)O)c1ccccc1,13.4,-4.8,13.2,9.0,-1.5,22.5
CC(=O)c1cccc(NC(=O)COC(=O)c2ccccc2C)c1,3.2,-1.5,-300.0,-91.8,-4.4,-242.6
CCOc1ccccc1C1C2=C(COC2=O)Nc2cc3c(cc21)OCO3 (stereo unspecified),53.6*,-6.7,-5.5,51.6,-1.1,28.6
CCOc1ccc(C(=O)N2CCN(S(=O)(=O)c3cccs3)CC2)c(OCC)c1,28.9,-13.0,15.9,-2.8,0.0,13.8
CS(=O)(=O)c1cc([N+](=O)[O-])c(Sc2nc3ccccc3[nH]2)c([N+](=O)[O-])c1,-57.5,9.9,23.4,45.2,48.3*,3.5
O=C(O)CC(NC(=O)c1cccc([N+](=O)[O-])c1)c1ccc2c(c1)OCO2 (stereo unspecified),-19.0,13.6,17.2,-11.2,2.3,6.7
Cc1cccc(CNC(=O)c2sc(=O)n(Cc3c(C)cccc3C)c2C)c1,22.8,-4.7,-0.8,nt,-1.2,-13.5
Cc1ccc2cccc(NC(=S)NC(=O)c3ccccc3)c2n1,-14.9,-11.4,-28.4,16.2,3.6,-37.9
CC1(C)CC(=O)C(C(c2ccc(F)cc2)C2C(=O)CC(C)(C)CC2=O)C(=O)C1,8.6,7.3,8.2,6.8,2.2,16.6
